Assay [1] can be described thus: optical density shifts of acrAB sulA E. coli – strain DRC41, OD650, 48 h, E. coli filamentation inducer project, primary screen (AID 1152).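 Also: E. coli MC1000 strain DRC41 lacking acrAB efflux pump and sulA.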 The settings on record: higher = more signal, called active from +8 up or from −8 down.
A short description of assay [2]: probe aLefty1 binding on compound microarray – biochemical, small-molecule microarray, 635/667 nm fluorescence, primary screen (AID 1153).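 Also: score merges spot fluorescence with signal-to-noise ratio from the scanned slide images.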 Particulars: higher = more signal.
The nature of assay [3]: plasmodial surface anion channel blockers, osmotic lysis – cell-based, P. falciparum Indochina, OD700, 1 h, primary screen (AID 1154). Particulars: P. falciparum Indochina infected RBC osmotic lysis, higher = more signal, called active from +8 up or from −8 down.
Assay [4] is described as follows: plasmodial surface anion channel blockers, osmotic lysis – cell-based, P. falciparum Indochina, OD700, 2 h, primary screen (AID 1155).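 Also: lysis reports solute entry through the parasite surface anion channel PSAC.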 Particulars: P. falciparum Indochina infected erythrocytes, higher = more signal, called active from +8 up or from −8 down.
Assay [5] is described as follows: changes in parasitized red cell lysis, either direction – P. falciparum Indochina, OD700, 3 h, PSAC antagonist project, primary screen (AID 1156). The settings on record: P. falciparum-infected erythrocytes, osmotic lysis, higher = more signal, called active from +8 up or from −8 down.
Assay [6] is described as follows: plasmodial surface anion channel blockers, osmotic lysis – cell-based, P. falciparum Indochina, OD700, 18 h, primary screen (AID 1157). Particulars: P. falciparum Indochina infected erythrocytes, osmotic lysis OD700, 18 h; higher = more signal, called active from +8 up or from −8 down.
The nature of assay [7]: S6 kinase pathway phospho-S6 level changes – cell-based, A549, cytoblot, luminescence, serum-stimulated, primary screen (AID 1158).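 Also: serum-stimulated A549 lung adenocarcinoma cells; signal is phosphorylated S6 detected by cytoblot immunostaining with HRP secondary.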 Particulars: 5 h, higher = more signal.
For assay [8], the target named is NADPH oxidase 2 (Homo sapiens) (UniProt P04839). The assay is described as follows: compounds shifting NOX2 Amplex Red fluorescence – cell-based, HEK293-NOX2, PMA-stimulated, NOX inhibitor project, primary screen (AID 1159). Also: test concentration not given here. The settings on record: 45 min, higher = more signal, called active from +8 up or from −8 down.
Assay [9] deals with NADPH oxidase 4 (Homo sapiens) (UniProt Q9NPH5). The assay is described as follows: compounds shifting NOX4 Amplex Red fluorescence – cell-based, HEK293-NOX4, tetracycline-induced, NOX inhibitor project, primary screen (AID 1160). Particulars: HEK293-NOX4, Amplex Red H2O2 fluorescence, 45 min; higher = more signal, called active from +8 up or from −8 down.
For assay [10], the target named is NADPH oxidase 5 (Homo sapiens) (UniProt Q96PH1). The assay is described as follows: compounds shifting NOX5 Amplex Red fluorescence – cell-based, HEK293-NOX5, NOX inhibitor project, primary screen (AID 1161). Particulars: HEK293-NOX5, ionomycin, 45 min, higher = more signal.
Assay [11] in a line: compound effects on lung adenocarcinoma cell viability – A549, calcein-AM fluorescence, 48 h, basal, profiling panel (AID 1162). Also: test concentration not given here. The settings on record: higher = more signal.
The nature of assay [12]: compound effects on differentiated 3T3-L1 adipocyte viability – cell-based, 3T3-L1 adipocytes, calcein-AM fluorescence, 48 h, basal, profiling panel (AID 1163). Also: test concentration not given here. The settings on record: 3T3-L1 adipocytes viability, higher = more signal.
The nature of assay [13]: compound effects on hepatocellular carcinoma cell viability – HepG2, calcein-AM fluorescence, 48 h, basal, profiling panel (AID 1164). Also: test concentration not given here. The settings on record: higher = more signal.
Assay [14] is described as follows: compound effects on multiple myeloma cell viability – MM1S, calcein-AM fluorescence, 48 h, basal, profiling panel (AID 1165).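 Also: viability of MM1S multiple myeloma cells under basal unstimulated conditions; test concentration not given here.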 The settings on record: higher = more signal.
Assay [15] can be described thus: calcein-AM signal in unstimulated myeloma cells – cell-based, calcein-AM fluorescence, 48 h, PK04 Diversity Set, profiling panel (AID 1166).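 Also: cells grown under basal conditions without added stimulus; test concentration not given here.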 Particulars: RPMI8226 myeloma viability, higher = more signal.
Assay [16] in a line: JC-1 mitochondrial signal, unstimulated HepG2 cells – cell-based, JC-1 fluorescence, 24 h, 100 nL compound, profiling panel (AID 1167). Also: test concentration not given here. The settings on record: HepG2 mitochondrial potential, higher = more signal.
Assay [17] in a line: JC-1 mitochondrial signal, unstimulated adipocytes – cell-based, JC-1 fluorescence, 3T3-L1 adipocytes, 24 h, 100 nL compound, profiling panel (AID 1168). Also: test concentration not given here. Particulars: JC-1 mitochondrial fluorescence, higher = more signal, called active from +8 up or from −8 down.
Assay [18] can be described thus: JC-1 mitochondrial signal, unstimulated myeloma cells – cell-based, JC-1 fluorescence, RPMI8226, 24 h, 100 nL compound, profiling panel (AID 1169). Also: test concentration not given here. Particulars: JC-1 mitochondrial potential fluorescence, higher = more signal.
A short description of assay [19]: JC-1 mitochondrial signal, unstimulated MM1S myeloma – cell-based, JC-1 fluorescence, 24 h, 100 nL compound, profiling panel (AID 1170). Also: test concentration not given here. The settings on record: MM1S mitochondrial potential, higher = more signal.
Assay [20] in a line: resazurin metabolic signal in A549 cells – cell-based, resazurin fluorescence, 24 h, PK04 Diversity Set, profiling panel (AID 1171). Also: test concentration not given here. The settings on record: A549 viability, higher = more signal, called active from +8 up or from −8 down.

Structures are written as SMILES. Activity calls are given as the source filed them.

Sequence of NADPH oxidase 2 (Homo sapiens) (P04839 whole entry, looked up): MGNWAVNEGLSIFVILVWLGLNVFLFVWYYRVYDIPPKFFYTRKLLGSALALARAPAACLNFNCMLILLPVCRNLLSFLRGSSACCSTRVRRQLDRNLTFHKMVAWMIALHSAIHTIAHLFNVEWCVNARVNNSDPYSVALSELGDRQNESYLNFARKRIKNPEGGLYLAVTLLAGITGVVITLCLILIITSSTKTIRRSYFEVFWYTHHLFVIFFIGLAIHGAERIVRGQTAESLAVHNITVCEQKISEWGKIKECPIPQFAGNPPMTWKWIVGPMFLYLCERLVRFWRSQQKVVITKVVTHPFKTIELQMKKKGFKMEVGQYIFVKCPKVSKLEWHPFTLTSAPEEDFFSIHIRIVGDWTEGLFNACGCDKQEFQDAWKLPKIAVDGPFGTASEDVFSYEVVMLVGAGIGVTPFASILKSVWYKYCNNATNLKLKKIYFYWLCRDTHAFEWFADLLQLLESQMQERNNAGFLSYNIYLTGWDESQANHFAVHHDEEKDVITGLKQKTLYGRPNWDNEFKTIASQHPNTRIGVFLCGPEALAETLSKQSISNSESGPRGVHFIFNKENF
Sequence of NADPH oxidase 5 (Homo sapiens) (Q96PH1 whole entry, looked up): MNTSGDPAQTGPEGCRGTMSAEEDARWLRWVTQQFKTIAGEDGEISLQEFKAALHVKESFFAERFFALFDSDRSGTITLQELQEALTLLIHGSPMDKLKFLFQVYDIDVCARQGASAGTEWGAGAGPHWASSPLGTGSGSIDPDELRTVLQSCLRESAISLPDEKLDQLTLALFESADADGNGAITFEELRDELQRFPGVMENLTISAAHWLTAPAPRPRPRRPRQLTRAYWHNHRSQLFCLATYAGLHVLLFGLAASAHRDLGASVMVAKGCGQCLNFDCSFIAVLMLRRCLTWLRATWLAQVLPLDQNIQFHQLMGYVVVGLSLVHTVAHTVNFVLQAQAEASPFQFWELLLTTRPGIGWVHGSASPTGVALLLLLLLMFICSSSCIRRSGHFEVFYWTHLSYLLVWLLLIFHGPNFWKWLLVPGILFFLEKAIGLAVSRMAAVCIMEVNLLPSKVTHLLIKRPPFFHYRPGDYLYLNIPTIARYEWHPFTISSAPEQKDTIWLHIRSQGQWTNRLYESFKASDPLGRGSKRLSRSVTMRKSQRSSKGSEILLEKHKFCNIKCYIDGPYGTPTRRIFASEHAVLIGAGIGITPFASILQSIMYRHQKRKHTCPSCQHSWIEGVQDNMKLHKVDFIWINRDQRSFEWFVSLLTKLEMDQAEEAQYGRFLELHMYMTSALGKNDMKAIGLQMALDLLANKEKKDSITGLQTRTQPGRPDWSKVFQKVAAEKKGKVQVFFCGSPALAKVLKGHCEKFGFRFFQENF
Sequence of NADPH oxidase 4 (Homo sapiens) (Q9NPH5 whole entry, looked up): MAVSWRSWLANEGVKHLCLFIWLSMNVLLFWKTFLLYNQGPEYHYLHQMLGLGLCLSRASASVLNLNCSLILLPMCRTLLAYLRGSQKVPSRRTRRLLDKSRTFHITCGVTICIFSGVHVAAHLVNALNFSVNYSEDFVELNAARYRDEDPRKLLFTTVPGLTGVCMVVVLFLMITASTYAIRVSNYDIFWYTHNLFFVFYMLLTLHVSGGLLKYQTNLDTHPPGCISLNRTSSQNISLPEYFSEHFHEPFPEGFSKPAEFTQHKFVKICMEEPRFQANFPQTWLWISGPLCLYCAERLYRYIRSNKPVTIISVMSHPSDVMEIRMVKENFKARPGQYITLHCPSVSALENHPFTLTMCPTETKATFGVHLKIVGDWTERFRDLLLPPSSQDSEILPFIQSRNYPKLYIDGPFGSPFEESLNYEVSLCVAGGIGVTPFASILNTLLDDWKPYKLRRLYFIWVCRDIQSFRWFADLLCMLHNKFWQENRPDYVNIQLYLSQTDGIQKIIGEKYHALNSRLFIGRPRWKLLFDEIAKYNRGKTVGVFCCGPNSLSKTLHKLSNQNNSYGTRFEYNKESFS

Regarding `COC(=O)CC=C[C@@H](C)[C@@H](C=NO[C@@H]1O[C@H](COC(C)=O)[C@@H](OC(C)=O)[C@H](OC(C)=O)[C@H]1OC(C)=O)NS(=O)(=O)c1ccc(C)cc1`, the z-score is -0.673 (inactive) in assay [1]; 0.683 (inactive) in assay [3]; 0.54 (inactive) in assay [4]; 1.1 (inactive) in [5]; 0.294 (inactive) in assay [6]; -0.448 in [7]. In addition, the z-score in assay [8] was 0.837 (inactive); in [9], 0.968 (inactive); in assay [10] it was 0.569; in assay [11], -0.4; in assay [12] it was -0.387; in assay [13] it was -0.416. The z-score was 0.27 in assay [14]; -1.81 in assay [15]; -0.365 in assay [16]; -1.39 (inactive) in [17]; -0.736 in assay [18]; 0.049 in [19]. Moreover, the z-score in assay [20] was -0.251 (inactive). The same molecule showed a composite z-score in assay [2] of -0.397.

For the molecule `COc1cccc([C@H]2Oc3ccc(OC)cc3C(=NOC[C@@H](O)[C@H]3O[C@@H]4OC(C)(C)O[C@@H]4[C@H]3O)[C@@H]2O)c1`, the z-score in [1] was -0.0985 (inactive); in assay [3], 5.05 (inactive); in [4], 0.458 (inactive); in assay [5], -0.128 (inactive); in [6], 0.537 (inactive); in assay [7] it was -0.512. The z-score in assay [8] was -0.895 (inactive); in assay [9], -0.776 (inactive); in assay [10], -0.23; in [11] it was -0.0077; in assay [12] it was 0.568; in assay [13], -1.49. The z-score was -0.174 in assay [14]; -0.684 in [15]; -1.27 in assay [16]; -0.751 (inactive) in assay [17]; -0.578 in assay [18]; 0.49 in [19]. For the same molecule, in assay [20], the z-score is -0.794 (inactive). The composite z-score in assay [2] is -0.387.

For `COC(=O)[C@@H]1CC[C@H](C)[C@@H](c2ccc(C)cc2)N1C(=O)c1ccc(C=NOCC[C@@H]2C=C[C@H](OC(C)=O)[C@@H](COC(C)=O)O2)cc1`, the z-score is 0.118 (inactive) in assay [1]; 3.09 (inactive) in assay [3]; 0.897 (inactive) in [4]; 0.533 (inactive) in assay [5]; 0.858 (inactive) in [6]; -0.994 in [7]. For the same molecule, the z-score in assay [8] was -1.19 (inactive); in assay [9], 0.605 (inactive); in assay [10], -0.134; in assay [11] it was -0.521; in [12] it was 0.556; in assay [13] it was -1.13. The z-score in [14] is -0.958; in assay [15] it was -1.32; in assay [16], -0.674; in [17], -1.67 (inactive); in assay [18] it was 0.682; in assay [19], -0.136. For the same molecule, the z-score in assay [20] was 0.154 (inactive). The composite z-score in [2] was -0.111.

`CC(=O)OC[C@H]1O[C@@H](ON=C(C)CCN2CCCc3nc(C)c(C)cc32)[C@H](OC(C)=O)[C@@H](OC(C)=O)[C@@H]1OC(C)=O`: the z-score was -1.13 (inactive) in [1]; -0.72 (inactive) in [3]; 0.0956 (inactive) in assay [4]; 1.01 (inactive) in assay [5]; -1.18 (inactive) in assay [6]; 0.649 in assay [7]. The z-score was 0.502 (inactive) in [8]; -1.36 (inactive) in assay [9]; -1.09 in assay [10]; -0.984 in [11]; 0.191 in assay [12]; -0.563 in assay [13]. Also, the z-score was -1.05 in assay [14]; -2.45 in assay [15]; -0.0457 in [16]; 0.553 (inactive) in [17]; -0.572 in assay [18]; -0.903 in assay [19]. Further, in assay [20], the z-score is 0.0264 (inactive). The composite z-score in assay [2] was -0.115.

Turning to `CO[C@H]1COC(=O)[C@@H](C)COC(=O)[C@H](C)NC(=O)CC=C[C@H]1C`, the z-score is -0.0819 (inactive) in assay [1]; -0.0875 (inactive) in [3]; 0.725 (inactive) in [4]; 0.76 (inactive) in assay [5]; 0.403 (inactive) in assay [6]; -0.144 in assay [7]. The z-score in assay [8] was 1.72 (inactive); in assay [9] it was 0.315 (inactive); in [10] it was 0.895; in [11], -0.235; in assay [12] it was 0.18; in assay [13] it was 0.314. In addition, the z-score in assay [14] is 0.0766; in assay [15] it was 0.235; in [16] it was 0.631; in assay [17], 0.118 (inactive); in assay [18], -0.693; in assay [19], 0.86. The z-score in assay [20] was 0.488 (inactive). Moreover, the composite z-score in [2] is -0.0186.

Take `COC(=O)[C@@H]1CC[C@H](C)[C@@H](c2ccc(C)cc2)N1C(=O)c1ccc(C=NO[C@@H](C)c2cn([C@H](CO)Cc3ccccc3)nn2)cc1`: the z-score in [1] was 0.442 (inactive); in assay [3] it was 4.57 (inactive); in assay [4] it was 1.12 (inactive); in assay [5], 0.809 (inactive); in assay [6], 0.907 (inactive); in [7], 0.406. Moreover, the z-score in [8] is -3.24 (inactive); in assay [9], -1.13 (inactive); in assay [10] it was -3.8; in assay [11], 0.724; in assay [12], -0.412; in assay [13], -0.759. The z-score in [14] is -1.41; in [15], -1.92; in [16] it was -0.86; in assay [17] it was 0.0596 (inactive); in [18], -0.946; in assay [19], -0.901. In addition, the z-score in assay [20] is -0.392 (inactive). The same molecule gave a composite z-score in assay [2] of -0.0615.

For the molecule `C[C@@H]1CC[C@H]2C(=O)O[C@@H](COc3ccc(C(C)(C)C)cc3)CN2[C@@H]1c1ccc(Br)cc1`, the z-score was 0.328 (inactive) in assay [1]; 0.857 (inactive) in assay [3]; 0.681 (inactive) in [4]; -1.34 (inactive) in assay [5]; 0.54 (inactive) in assay [6]; -0.0874 in assay [7]. For the same molecule, the z-score in assay [8] was -0.303 (inactive); in assay [9] it was 0.732 (inactive); in [10], 0.154; in assay [11], 0.373; in assay [12], 1.03; in [13] it was 0.843. Moreover, the z-score in assay [14] was -2.33; in assay [15], -0.391; in [16], -1.05; in assay [17], -0.391 (inactive); in assay [18] it was -0.509; in assay [19] it was 0.291. The z-score in assay [20] was 1.99 (inactive). Moreover, in [2], the composite z-score is -0.229.

Source of the values: PubChem BioAssay.
